From PubChem BioAssay AID686979 (National Center for Advancing Translational Sciences (NCATS), 2013)
Values joined by “and” are separate entries in the source; they are usually repeats but may differ in a detail not shown here. Equal entries are not always repeated. The whole screen tested about 420,000 compounds, of which about 50,000 (12%) were called active. A call without a number means that no potency is given here. Roughly 26% stayed inconclusive and do not appear here. The sample holds actives, similar compounds and a random draw of the others, so the mix is not that of the screen. Calls follow the shape of the dose curve; as a rule, active = well fitted inhibition curve with a large enough effect; inconclusive = small, poorly fitted or top-dose-only effect; inactive = flat fitted curve, though single readings scatter. Where a SMILES comes first, the peptide text is derived from it. [ ]: non-standard residue; d: D form. ξ: configuration not given here. Ac5c = NC1(C(=O)O)CCCC1; ξS = NC(CO)C(=O)O

Assay: qHTS for Inhibitors of human tyrosyl-DNA phosphodiesterase 1 (TDP1): qHTS in cells in presence of CPT; also: nearly all actives have a fitted effect of over 55% in size
Conditions: chicken DT40 Tdp1-/-;hTDP1 cells + 20 nM CPT, ATP luminescence, 48 h; series mostly up to 46.2 µM
Outline: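 Chicken DT40 Tdp1-/- cells complemented with human TDP1, 400 cells/well, exposed to compounds plus 20 nM camptothecin for at least 48 h at 37 C; viability read as ATP content by CellTiter-Glo luminescence.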
Potency is read from the fitted curve at half-maximal effect.

| Compound | Potency |
| --- | --- |
| COC(=O)c1ccc(NS(=O)(=O)c2cc3c4c(c2)C(C)C(=O)N4CCC3)cc1 (configuration not stated) | inactive |
| Cc1sc(C2C(C#N)=C(N)N(c3cccc(Cl)c3)C3=C2C(=O)CCC3)cc1CN1CCOCC1 (configuration not stated) | inactive |
| Cc1ccc(CNC(=O)COc2ccc3c(c2)CCC3)cc1 | inactive |
| O=C(Nc1cccc(C(=O)NC2CC2)c1)c1ccc(F)c(S(=O)(=O)N2CCOCC2)c1 | inactive |
| CC(C)Oc1ccc(CCC(=O)NNC(=S)NCc2ccccc2)cc1 | inactive |
| C/C=C/C=C/C(=O)OCC(=O)Nc1ccc(Cl)cc1 | inactive |
| CCOc1ccc(CC(=O)NCCc2csc3nc(-c4ccccc4F)nn23)cc1 | inactive |
| CCn1cc(CNC(=O)c2cc([N+](=O)[O-])c(C)c([N+](=O)[O-])c2)cn1 | inactive |
| CN(C(=O)CSc1nnc(-c2ccc(C(C)(C)C)cc2)n1C)C1CCS(=O)(=O)C1 (configuration not stated) | inactive |
| CCC(=O)/C(=C(/O)c1ccccc1)c1nc2ccccc2[nH]1 | inactive |
| CCc1ccc(C2C(C#N)=C(N)Oc3n[nH]c(CC(=O)OC)c32)cc1 (configuration not stated) | inactive |
| CC(=O)Nc1ccc(S(=O)(=O)N2CCCC2C(=O)O)cc1 (configuration not stated) | inactive |
| COc1ccc(CCNC(=O)c2ccco2)cc1 | inactive |
| Cc1ccc(S(=O)(=O)CC(=O)Nc2nnc(C)s2)cc1 | inactive |
| CCN(CC)CCCNC(=O)CCc1ccccc1 | inactive |
| COc1ccccc1N(C)S(=O)(=O)c1ccc(C(=O)NC2CCCCCC2)cc1 | 23.1 µM (active) |
| Cc1cc2nc(-c3ccc(NC(=O)c4cc5ccccc5o4)cc3)oc2cc1C | inactive |
| COc1ccc(OC)c(-c2csc(NC(=O)COC(=O)C3CC3)n2)c1 | inactive |
| Cc1nnc(NC(=O)Nc2ccc(Cl)c(Cl)c2)s1 | 23.1 µM (active) |
| O=C(N/N=C/c1ccccn1)c1ccc(S(=O)(=O)N2CCCCCC2)cc1 | inactive |
| CCOC(=O)C1CCN(C(=O)Cn2nc(C)c3c(C)n(-c4ccccc4)nc3c2=O)CC1 | inactive |

| Compound | Potency |
| --- | --- |
| CCCCn1c(N)c(N(CCOC)C(=O)c2cccc(S(=O)(=O)N3CCCCC3)c2)c(=O)[nH]c1=O | inactive |
| N#CCC(=O)NC1CCC(CC2CCC(NC(=O)CC#N)CC2)CC1 (configuration not stated) | inactive |
| O=[N+]([O-])c1ccc(C=Nc2ccc(Cl)cc2Cl)s1 | 6.51 µM (active) |
| O=C(Nc1ccc(F)cc1)c1cccnc1N1CCOCC1 | inactive |
| Cc1ccc(C(=O)CN2C(=O)NC3(CCOc4ccccc43)C2=O)s1 (configuration not stated) | inactive |
| CCOCc1nnc(NC(=O)CCC2CCCCC2)s1 | inactive |
| Cc1nc2nc[nH]n2c(=O)c1NC(=O)c1cccc(OCC(C)C)c1 | inactive |
| COCCN1C(=O)N[C@@H](c2ccccc2)C(C(=O)OC)=C1C | inactive |
| CCc1ccc(CN(C)C(C)C(=O)Nc2ccc(S(=O)(=O)N3CCCC3)cc2)cc1 (configuration not stated) | 18.4 µM (active) |
| COc1ccc(C(=O)COC(=O)Cn2cnc3c2c(=O)n(C)c(=O)n3C)c(OC)c1 | inactive |
| O=C1NC(c2ccccc2)=NC1(Nc1ccccn1)C(F)(F)F (configuration not stated) | inactive |
| C=CCNC(=O)COC(=O)c1ccccc1C(=O)N(C)C1CCCCC1 | inactive |
| CCOc1cccc(-c2nn3c(-c4ccccn4)nnc3s2)c1 | inactive |
| COc1cc(C(=O)N2CCN(S(=O)(=O)c3ccc(C(C)C)cc3)CC2)ccc1OCC(=O)N1CCOCC1 | inactive |
| COc1ccccc1NC(=O)[C@H](COCc1ccccc1)NC(=O)OC(C)(C)C | 23.1 µM (active) |
| O=C(NCCc1nnc2ccc(SCC(=O)N3CCOCC3)nn12)c1ccccc1 | inactive |
| CC(=O)Nc1ccc(S(=O)(=O)NNC(=O)CCc2ccccc2)cc1 | inactive |
| CN(CCOc1ccccc1)C(=O)c1cc(-c2ccco2)nc2ccccc12 | 18.4 µM (active) |
| CC(=O)Nc1ccc(C(=O)NNC(=O)CCCCC(=O)NNC(=O)c2ccc(NC(C)=O)cc2)cc1 | inactive |
| C[C@H](NC(=O)OC(C)(C)C)c1nnc(SCC(N)=O)o1 | inactive |
| COc1ccc(N2CCN(C(=O)CSCc3nc(-c4ccccc4Cl)oc3C)CC2)cc1 | 14.6 µM (active) |

| Compound | Potency |
| --- | --- |
| Cc1ccc(NC(=O)C(CC(=O)O)C2CCCO2)c(C)c1 (configuration not stated) | inactive |
| Cc1ccc(C(=O)N/C(=C/c2ccco2)C(=O)NCCc2c[nH]c3ccccc23)cc1C | inactive |
| O=C(NCCCN1CCCC1=O)c1cccc(S(=O)(=O)NCc2ccccc2)c1 | inactive |
| COc1ccccc1CN1CCCC(N2CCN(c3ccc(F)cc3)CC2)C1 (configuration not stated) | inactive |
| Cc1cccc(CNS(=O)(=O)c2ccc(-c3cnc(C4CC4)o3)cc2)c1 | 16.4 µM (active) |
| O=C(OCC(=O)N1CCN(c2ccccc2)CC1)c1ccc([N+](=O)[O-])s1 | 10.3 µM (active) |
| O=C(COC(=O)c1cccnc1Cl)NC(=O)NC1CCCCC1 | inactive |
| CC(CN1CCOCC1)OC(=O)c1ccc(Cl)cc1Cl (configuration not stated) | inactive |
| Cc1ccc(/C=N/NC(=O)Cn2nc(C)c(Br)c2C)o1 | inactive |
| CCOC(=O)c1nc(Nc2ccc(C(=O)OC)cc2)c2ccccc2n1 | 7.31 µM (active) and 16.4 µM (active) |
| NS(=O)(=O)c1ccc2nc(NC(=O)C3=COCCO3)sc2c1 | inactive |
| C[C@@H]1NC(=O)[C@@]2(C)[C@@H](c3ccccc3)[C@H]3COc4ccccc4[C@@H]3N2C1=O | inactive |
| O=C(Nc1ccn(Cc2ccccc2)n1)c1cccc(F)c1 | inactive |
| COc1ccccc1CNS(=O)(=O)c1c(C)[nH]c(C)c1C(=O)N1CCCCC1 | inactive |
| CCOc1ccc(N(CC)C(=O)c2cc3c(=O)oc4ccccc4c3s2)cc1 | inactive |
| CCOC(=O)C(CO)NC(=O)C1(NC(C)=O)CCCC1 (configuration not stated) (Ac-[Ac5c]-[ξS]-OEt) | inactive |
| COC(=O)c1ccc(NC(=O)c2cc3c(CO)cnc(C)c3oc2=Nc2cccc(C(N)=O)c2)cc1 | inactive |
| O=S1(=O)CCOC[C@H](Cc2ccccc2)N1Cc1ccccc1Br | inactive |
| O=C(Nc1ccc(N2CCOCC2)cc1)c1cccc2c(-c3ccc(F)c(F)c3)coc12 | inactive |
| CCOC(=O)c1c(S(=O)(=O)NCC(=O)Nc2ccc(Cl)c(C(F)(F)F)c2)c(C)n(C)c1C | 18.4 µM (active) |
